Bioassay records: PubChem, several laboratories
Rows were chosen to be rich in hits. Some 1.1% of all compounds tested hit in one or more screens of this group.
APOBEC3A inh – APOBEC3A ssDNA deaminase inhibitors, primary screen, selectivity assay for APOBEC3G inhibitor project, biochemical, FAM/TAMRA oligo cleavage fluorescence. DNA dC->dU-editing enzyme APOBEC-3A (Homo sapiens), P31941. recombinant A3A, FAM/TAMRA ssDNA deamination fluorescence. inhibition, % at 20 µM. actives 0.41% (n = 330,000). AID 493011, 2011;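 active = at least 40% inhibition at 20 µM here, with at most 30% in a related deaminase screen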;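 note: plate controls were A3A with DMSO for no effect and wells lacking A3A enzyme for full effect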
Target sequence (P31941 whole entry, looked up): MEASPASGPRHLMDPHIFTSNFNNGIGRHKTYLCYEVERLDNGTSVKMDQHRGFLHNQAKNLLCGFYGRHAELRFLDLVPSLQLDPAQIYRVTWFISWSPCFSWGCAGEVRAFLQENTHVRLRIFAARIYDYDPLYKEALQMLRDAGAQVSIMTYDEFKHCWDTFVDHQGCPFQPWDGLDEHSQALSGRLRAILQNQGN
A3G deaminase – APOBEC3G DNA deaminase inhibitors, primary screen, biochemical, fluorescence, single-stranded DNA substrate, uHTS | AID 493012, 2011 | actives 0.28% (n = 330,000) | recombinant A3G, ssDNA deamination FAM/TAMRA fluorescence | inhibition, % at 20 µM | DNA dC->dU-editing enzyme APOBEC-3G (Homo sapiens), Q9HC16;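 active = inhibition of at least 40% at 20 µM, with no more than 30% in the related APOBEC3A deaminase screen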;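 note: plate controls were DMSO wells with A3G for no effect and wells lacking A3G enzyme for full effect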
Target sequence (Q9HC16 whole entry, looked up): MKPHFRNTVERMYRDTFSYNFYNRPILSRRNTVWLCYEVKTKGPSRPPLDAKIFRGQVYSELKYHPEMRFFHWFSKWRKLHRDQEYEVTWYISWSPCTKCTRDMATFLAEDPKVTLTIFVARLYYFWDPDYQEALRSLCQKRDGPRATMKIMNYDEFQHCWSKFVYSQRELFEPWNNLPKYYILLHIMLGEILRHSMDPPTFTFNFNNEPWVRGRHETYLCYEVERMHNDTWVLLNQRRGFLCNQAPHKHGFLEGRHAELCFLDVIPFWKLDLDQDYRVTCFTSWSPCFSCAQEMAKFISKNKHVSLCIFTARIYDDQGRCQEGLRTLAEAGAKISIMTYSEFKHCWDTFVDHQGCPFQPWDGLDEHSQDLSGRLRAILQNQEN
MIN6 prolif – inducers of MIN6 beta-cell proliferation, primary screen, ATP luminescence, uHTS; MIN6 cells proliferation, ATPlite luminescence, 48 h; cells starved in 0.2% serum; 100% = growth in 10% serum; proliferation, % at 10 µM; actives 0.29% (n = 330,000); AID 2380, 2010;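 active = compounds whose signal lies at least 3.5 SD above the mean of all wells on their plate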;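 note: 0% = DMSO-treated cells in low-serum medium and 100% = 10% serum control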
Bfl-1 A1 inh – caspase 3/7 activation in MEF A1-2A-BIM cells, primary screen, A1 inhibitor project, cell-based, luminescence, HTS; Caspase-Glo 3/7 luminescence, 3 h; percent of clofoctol response, vehicle zero; caspase activation, % (concentration not given with the values); actives 0.066% (n = 330,000);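 active = over half of replicate activation scores above 10%, or exactly half above 10 with the replicate mean above 10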
A3A conf – APOBEC3A deaminase inhibitors, retest, confirmation, selectivity assay for APOBEC3G inhibitor project, biochemical, single concentration, fluorescence readout. shares compounds with APOBEC3A inh. actives 63% (n = 1,400). AID 493151, 2011. recombinant A3A, ssDNA deaminase UDG fluorescence assay. inhibition, % at 20 µM;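 active = inhibition reaching a set limit, 80% of the first screen's cutoff, at 20 µM in any replicate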;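 note: plate controls were DMSO wells with A3A for no effect and wells lacking A3A enzyme for full effect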
UDG ctr A3A – E. coli UDG inhibitors, confirmation, counter-screen for APOBEC3A inhibitor project, biochemical, single concentration, fluorescence, FAM/TAMRA oligo; UDG counterscreen, FAM/TAMRA uracil oligo fluorescence; shares compounds with APOBEC3A inh; 1,000 tested, under 10 active; inhibition, % at 20 µM; call rule not given here
Starred values were filed as active, the others as inactive; · = no result given.

SMILES | APOBEC3A inh | A3G deaminase | MIN6 prolif | Bfl-1 A1 inh | A3A conf | UDG ctr A3A
O=C(c1cccnc1)N1CCN(c2ccc(Cl)cc2)CC1 | 48* | -6 | -2 | 0 | -4 | -2
CCc1nnc(NC(=O)c2c(-c3ccccc3)noc2C)s1 | -3 | -12 | -5 | 1 | · | ·
CC1CCCN(C(=O)C2CCN(S(=O)(=O)c3ccccc3)CC2)C1 (stereo not drawn) | 1 | -5 | -4 | 2 | · | ·
Cc1ccc(-n2nc3c(=O)n(CCCC(=O)NCc4ccccc4Cl)nc(C)c3c2C)cc1 | -5 | -2 | -6 | -1 | · | ·
CCOc1c(Br)cc(Br)cc1/C=C1\SC(N)=NC1=O | 69* | 18 | 0 | 1 | 82* | 2
COc1ccc(NC(=O)[C@H](C)NC(=O)C2CCN(S(=O)(=O)c3ccc(OC)cc3)CC2)cc1 | -3 | -6 | -2 | 2 | · | ·
O=C(O)c1cccc(-n2cccc2/C=C2\NC(=O)N(Cc3ccc(F)cc3)C2=O)c1 | 87* | 29 | -2 | 0 | 74* | -2
O=C(N/N=C/c1ccc([N+](=O)[O-])o1)C(=O)Nc1ccc(C(=O)O)cc1 | 11 | -3 | -2 | -1 | · | ·
Cc1ccccc1OCC(=O)NNC(=O)c1cc(S(=O)(=O)N2CCOCC2)ccc1N1CCCC1 | -2 | -6 | 5 | 0 | · | ·
Cc1ccc(C(=O)O)cc1-c1ccc(C=C2C(=O)c3ccccc3C2=O)o1 | 44* | 12 | -4 | 0 | 35* | -2
CCN(CC)CCCOC(=O)C1(c2ccccc2)CCCC1 | -6 | -7 | 1 | 2 | · | ·
CC(=O)Nc1ccc(NC(=O)c2ccc(Cl)nc2)cc1 | -1 | 4 | -1 | -1 | · | ·
O=C(NCC1CCCO1)c1ccc2c(c1)N(Cc1ccccc1)CCS2 (stereo not drawn) | -6 | -5 | 0 | -1 | · | ·
COc1ccc2c(C)cc(N3CCN(Cc4ccccc4)CC3)nc2c1 | 41* | 4 | -1 | 1 | 25 | ·
COC(=O)c1ccc(CNCC(=O)Nc2ccc(C(=O)OC)cc2)cc1 | -1 | -4 | -1 | 0 | · | ·
Cc1ccc(/C=C/S(=O)(=O)NCC(=O)OCC(=O)Nc2c(F)cccc2F)cc1 | 55* | 11 | -5 | 0 | 1 | ·
COc1cc(NC(=O)c2cc(S(=O)(=O)N3CCCCC3)c[nH]2)cc(OC)c1 | 3 | -4 | -2 | 1 | · | ·
O=C(CNC(=O)c1ccccc1)N=Nc1c(O)[nH]c2ccc(Br)cc12 | -3 | -1 | -1 | -1 | · | ·
CCCn1c(N)c(N(CCOC)C(=O)c2cc3c(s2)CCCCC3)c(=O)[nH]c1=O | -2 | -8 | -4 | 1 | · | ·
Cc1c(-c2ccnc3cc(C(=O)O)nn23)cnn1C | 49* | -7 | 0 | 1 | 32* | 0
CC(C)Oc1ccc(OCCSc2nc3ccccc3n2CC(=O)O)cc1 | 70* | 7 | -3 | 0 | 24 | ·
CN1CCN(CC(=O)Nc2sc3c(c2C(=O)Nc2ccccc2)CCCC3)CC1 | 57* | 6 | -1 | 0 | 43* | -2
OCCNC1=NCCN1 | 56* | 18 | -2 | 1 | 76* | 1
CCN(CC)C(=O)c1ncn(C)c1C(=O)N(CC)CC | 51* | 28 | -4 | 0 | 64* | -3
CN(C)c1ccc(O)c2c1CC1CC3[C@@H](N(C)C)C(=O)C(C(N)=O)C(=O)[C@]3(O)C(=O)C1C2=O (stereo partly drawn) | 54* | 12 | -4 | · | 30* | -2
SMILES | APOBEC3A inh | A3G deaminase | MIN6 prolif | Bfl-1 A1 inh | A3A conf | UDG ctr A3A
CCOC(=O)c1cc(-c2ccc(F)cc2)n(CCC(=O)NC2CCN(Cc3ccccc3)CC2)c1C | -6 | 1 | -6 | 0 | · | ·
CC(=O)c1ccc(NC(=O)C[n+]2ccc(N(C)C)cc2)cc1 | -5 | -3 | -3 | 2 | · | ·
Cc1cccc(S(=O)(=O)NNC(=O)Cc2cccn2C)c1 | 58* | -8 | -2 | 1 | -2 | 2
COc1ccc(N(Cc2cc3cc(C)ccc3[nH]c2=O)C(C)=O)cc1 | 47* | -4 | 2 | 1 | -3 | 0
Cc1snc(SCC(=O)c2ccc(F)cc2)c1C#N | -3 | -5 | -1 | -2 | · | ·
COC(=O)COc1cc(OCC(=O)OC)c2c(-c3ccccc3)cc(=O)oc2c1 | -4 | -3 | -2 | 0 | · | ·
CCN1CC(CN(C)Cc2cn(-c3cccc(C)c3)nc2-c2cccc(F)c2)CC1=O (stereo not drawn) | -1 | -8 | -1 | 0 | · | ·
COc1ccc(S(=O)(=O)N2CCC(C(=O)NCCC(=O)NC3CC3)CC2)cc1 | -8 | -6 | -2 | 0 | · | ·
CCN1C(=NCC2CC2)N[C@@H](c2ccccc2)C(C(=O)OC)=C1C | 46* | 12 | 0 | 1 | 80* | 4
C[N+](C)(C)CCCCCC(=O)/C=N/O | 53* | 11 | -3 | 0 | 66* | 3
Cc1ccc(N(Cc2cc3cccc(C)c3[nH]c2=O)S(=O)(=O)c2ccccc2)c(C)c1 | 54* | 22 | -4 | 2 | 67* | 1
COn1c(-c2ccccc2)nc2c1CCc1nonc1-2 | 54* | 0 | -2 | -1 | -7 | -2
COC(=O)c1ccc(NC(=O)CSc2ccccn2)cc1 | 55* | 4 | -1 | 0 | 6 | ·
CC(C)c1ccc(C2(C)NC(=O)N(CC(=O)N3CCN(C(=O)c4cccs4)CC3)C2=O)cc1 (stereo not drawn) | 48* | -4 | 2 | 0 | 6 | 1
Cn1cnc(C(=O)N2CCN(C(=O)OC(C)(C)C)CC2)c1C(=O)N1CCN(C(=O)OC(C)(C)C)CC1 | 46* | 8 | -1 | 0 | 64* | 0
CN=C1SC(CC(=O)Nc2ccc(F)cc2F)C(=O)N1/N=C/c1ccc(OC(F)F)c(OC)c1 (stereo not drawn) | -3 | -4 | -5 | 0 | · | ·
S=C(Nc1ccccc1)Nc1ccc(Br)cc1 | -3 | -4 | -5 | 0 | · | ·
C=CCn1c(=O)c2ccccc2n2c(SCC(C)=O)nnc12 | 0 | -4 | 0 | 0 | · | ·
